Shiga inhibitor: A qHTS for Small Molecule Inhibitors of Shiga Toxin; 290,000 compounds, 9.2% hits; inhibition, % at 38.7 µM; AID 2315, 2010; Vero cells, Shiga toxin protein synthesis inhibition reporter; in the data active means inhibition mostly above about 28%, no sharp cut-off; inactive means mostly below about 43%; further: 0% is about no effect
Lassa entry inh: qHTS for Inhibitors of binding or entry into cells for Lassa Virus; 300,000 compounds, 1.2% hits; AID 540256, 2011; Potency, µM (titrated, usually from 37.9 µM), without a hit: at the highest dose activity change, negative = inhibition, actives largely listed as inhibitors; Lassa virus pseudotype entry inhibition, cell reporter; calls by dose curve; tested in HEK293 cells; further: potency means the concentration at half of the fitted maximal effect; on the % scale 0 is the no-effect control and ±100 the full control effect; nearly all actives have a fitted effect of over 50% in size
MARV entry inh: qHTS for inhibitors of binding or entry into cells for Marburg Virus; 300,000 compounds, 1.8% hits; Potency, µM (top dose mostly 37.8 µM), inactives show at the top dose activity change, negative = inhibition, most hits filed as inhibitors; Marburg virus pseudotyped entry inhibition, cell reporter; calls by dose curve; tested in HEK293 cells; further: potency means the concentration at half of the fitted maximal effect; on the % scale 0 is the no-effect control and ±100 the full control effect
Cycloheximide cs: Cycloheximide Counterscreen for Small Molecule Inhibitors of Shiga Toxin; cell reporter, cycloheximide protein synthesis inhibition counterscreen; max response, %; 300,000 compounds, 12% hits; in the data active means max response mostly above about 13%, no sharp cut-off; inactive means mostly below about 14%; further: read at 38.3 µM for the half of the compounds with a filed dose; 0% is about no effect
Starred values were filed as active, the others as inactive; [ ] = dose if it differs, or a comment. Sampled rows, rich in hits. Any-hit rate of the full collection: about 12%.

COc1ccccc1OCC#CCN1CCCCCC1 was read as Shiga inhibitor 16.3 and Cycloheximide cs -0.8.
Screening CCOC(=O)c1cnc(-c2ccccc2)nc1N(C)C returned Shiga inhibitor 120.4*, Lassa entry inh inconclusive, MARV entry inh inconclusive and Cycloheximide cs 47.6*.
For O=C(Nc1nc2ccccc2[nH]1)c1ccc(F)cc1 the results were Shiga inhibitor 20.9, Lassa entry inh 6.51µM*, MARV entry inh inconclusive and Cycloheximide cs 19.9*.
CCOC(=O)c1ccc(CSc2nnc(N)s2)cc1 was read as Shiga inhibitor 91.9*, Lassa entry inh -27.3%, MARV entry inh -20.8% and Cycloheximide cs 39.2*.
Screening Cn1c(-c2cc3ccccc3oc2=O)nc2ccccc21 returned Shiga inhibitor 103.6* and Cycloheximide cs 40.4*.
`COc1ccc2c(C)c(CCC(=O)NCCc3ccccc3)c(=O)oc2c1` gave Lassa entry inh -3.4%[46.1 µM] and MARV entry inh -13.2%[46.1 µM].
`COc1ccc(NC(=O)CSc2nnc(Cc3cccs3)n2C)cc1` gave Lassa entry inh -1.8% and MARV entry inh -7.6%[46.1 µM].
Screening Brc1ccc(-c2nc3ccccc3s2)s1 returned Shiga inhibitor 96.2*, Lassa entry inh inconclusive, MARV entry inh inconclusive and Cycloheximide cs 47.8*.
`CC(=O)N=c1sc2ccccc2n1C` gave Shiga inhibitor -2.4, Lassa entry inh 7.7%, MARV entry inh 8.2% and Cycloheximide cs 12.9.
For COC(=O)c1ccc(CNC(=O)CCc2c[nH]c3ccccc23)cc1 the results were Shiga inhibitor 3.7, Lassa entry inh inconclusive, MARV entry inh 3.5%[46.1 µM] and Cycloheximide cs -2.5.
COc1ccc(C(=O)NC2CC2)cc1OC1CCN(Cc2ccc(F)c(F)c2)CC1 was read as Shiga inhibitor -1.8 and Cycloheximide cs -17.6.
O=c1oc2cc(O)ccc2c2oc3cc(O)ccc3c12 was read as Shiga inhibitor 30.8*, Lassa entry inh -17.1%, MARV entry inh 12.3% and Cycloheximide cs 13.3*.
`CC(Cl)C(=O)c1ccc2c(c1)CCN2C(=O)C1CC1` (configuration not stated) gave Shiga inhibitor 44.1, Lassa entry inh 16.5%[46.1 µM], MARV entry inh inconclusive and Cycloheximide cs 20.8*.
`COc1ccccc1-c1cnn2c(NCCc3ccccc3)cc(C)nc12` gave Shiga inhibitor 75.0*, Lassa entry inh -32.5%[46.1 µM], MARV entry inh -1.6%[46.1 µM] and Cycloheximide cs 33.8*.
Screening O=C(Cc1ccccc1)Nc1cccc(-c2nc3ncccc3o2)c1 returned Shiga inhibitor 21.7, Lassa entry inh -25.0%, MARV entry inh inconclusive and Cycloheximide cs 5.1.
`CCN(CC)Cc1c(O)ccc2c(=O)c(-c3ccc(Cl)cc3)coc12` gave Shiga inhibitor 10.1 and Cycloheximide cs 9.7.
CC(C)c1ccc(N=C(N)N=C(N)N)cc1 was read as Shiga inhibitor -5.7, Lassa entry inh -1.8%, MARV entry inh inconclusive and Cycloheximide cs -1.5.
Screening CC(C)c1ccc(CN(Cc2ccco2)c2cnc(S(C)(=O)=O)nc2C(=O)Nc2ccccc2)cc1 returned Lassa entry inh -23.4%[46.1 µM] and MARV entry inh inconclusive.
`O=C(CCc1ccccc1)NNC(=S)NC(=O)c1ccccc1` gave Shiga inhibitor 12.4, Lassa entry inh -25.5%, MARV entry inh inconclusive and Cycloheximide cs 13.8.
`O=C(NCCC1=CCCCC1)c1ccc2c(c1)N(Cc1ccc(Cl)cc1)C(=O)c1ccccc1S2(=O)=O` gave Lassa entry inh inconclusive and MARV entry inh 11.2µM*.
Screening C=C(C)C1CC=C(C)/C(=N/NC(=O)COc2cccc(C)c2)C1 (configuration not stated) returned Shiga inhibitor 41.1*, Lassa entry inh -17.7%, MARV entry inh 3.5% and Cycloheximide cs 7.6.
`COc1ccccc1N1CCN(c2ncnc3c2cnn3-c2cccc(Cl)c2)CC1` gave Lassa entry inh -1.5%[46.1 µM].
Cc1cc(C)nc(/N=C(\NC(=O)C(C)(C)C)Nc2ccc(F)cc2)n1 was read as Shiga inhibitor 19.0, Lassa entry inh 20.6%, MARV entry inh inconclusive and Cycloheximide cs 14.5.
Screening Cc1cc(C(=O)CN2CCC(C)CC2)c(C)n1-c1ccc(F)cc1 returned Shiga inhibitor 22.0*, Lassa entry inh -23.0%, MARV entry inh inconclusive and Cycloheximide cs 32.0*.
COc1ccc(NC(=O)c2cnc(SCC(=O)Nc3nc4ccc(C)cc4s3)n(C)c2=O)cc1 was read as Lassa entry inh 2.1%[46.1 µM].
Screening COc1ccc(-c2ccc(C3C4C=CCC(C)C4C(=O)N3Cc3ccccc3)c(F)c2)cc1C (configuration not stated) returned Shiga inhibitor 17.1 and Cycloheximide cs 10.8.
For COc1cccc(C(=O)Nc2cccc(NC(=O)c3cccs3)c2)c1 the results were Shiga inhibitor 19.1 and Cycloheximide cs 10.7*.
`c1ccc2c3c([nH]c2c1)-c1[nH]ncc1CC3` gave Shiga inhibitor 52.8, Lassa entry inh inconclusive, MARV entry inh 0.4% and Cycloheximide cs 13.9.
`Cc1ccc(C(=O)NCCCc2ccccc2)s1` gave Shiga inhibitor 134.1*, Lassa entry inh 26.4%, MARV entry inh inconclusive and Cycloheximide cs 52.8*.
`O=C1C(c2ccncc2)=C(O)c2ccccc21` gave Shiga inhibitor 11.8, Lassa entry inh 7.94µM*, MARV entry inh 7.08µM* and Cycloheximide cs 26.1*.
CSc1ccc(/C=N\NC(=O)CNc2ccc(C)cc2)cc1 was read as Shiga inhibitor 20.3, Lassa entry inh 1.3µM*, MARV entry inh -7.6% and Cycloheximide cs 8.9.
`COc1ccc(NC(=O)CCCc2nnc3n(CCC(C)C)c(=O)c4sccc4n23)cc1Cl` gave Lassa entry inh 6.9%[46.1 µM].
Screening Cc1ccc2nc(NC(=O)c3ccc(N4C(=O)CCC4=O)cc3)sc2c1 returned Shiga inhibitor 50.6*, Lassa entry inh 12.7%[46.1 µM], MARV entry inh -4.5%[46.1 µM] and Cycloheximide cs 31.5*.
`CCOc1ccc(C(c2c(NC(=O)c3ccccc3)sc(C)c2C)N2CCN(CCO)CC2)cc1` (configuration not stated) gave Shiga inhibitor 20.1, Lassa entry inh inconclusive, MARV entry inh 8.91µM* and Cycloheximide cs 15.6*.
Screening Cc1ccc(C)c(N2CCN(S(=O)(=O)c3cc(C(=O)Nc4ccccc4C(F)(F)F)ccc3F)CC2)c1 returned Lassa entry inh -17.6%[46.1 µM].
Cc1cc(C(=O)CSc2nncs2)c(C)n1Cc1ccco1 was read as Shiga inhibitor 108.9*, Lassa entry inh 4.47µM*, MARV entry inh 6.31µM* and Cycloheximide cs 37.7*.
`O=C(Oc1ccc(/C=N/O)cc1)c1ccccc1Cl` gave Shiga inhibitor 68.8* and Cycloheximide cs 51.3*.
COc1ccc(-n2nc3cc(C)c(N)cc3n2)cc1Cl was read as Shiga inhibitor 39.1* and Cycloheximide cs 39.8*.
For COCCCC1CCN(C(=O)C2CCC(=O)N(CCc3ccccc3)C2)CC1 (configuration not stated) the results were Shiga inhibitor 55.7*, Lassa entry inh 1.1%, MARV entry inh 18.3% and Cycloheximide cs 45.7*.
`COc1cccc2sc(N(Cc3cccnc3)C(=O)C3COc4ccccc4O3)nc12` (configuration not stated) gave Lassa entry inh -12.3%[46.1 µM].

Bioassay records deposited in PubChem by National Center for Advancing Translational Sciences (NCATS).
